Drawing on PubChem BioAssay, this text covers composite z-score and z-score for five compounds.

Assay [1] in a line: compounds binding Alexa647 anti-His antibody – biochemical, small-molecule microarray, 635 nm fluorescence, artefact control for SMM control protein annotation, primary screen (AID 1128).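 Further: score merges feature fluorescence with signal-to-noise for each printed compound spot.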 Conditions: higher = more signal.
Assay [2] deals with Human papillomavirus type 1a E7 protein (residues 1-88). The assay is described as follows: HPV1a E7 small-molecule binders, primary screen, biochemical, small-molecule microarray, residues 1-88, 635 nm (AID 1129). Conditions: small-molecule microarray binding, fluorescence 635 nm; higher = more signal.
The target of assay [3] is Focal adhesion kinase 1 (Homo sapiens) (UniProt Q05397). The assay is described as follows: PTK2 protein binding on printed compound slides – biochemical, small-molecule microarray, 635/667 nm fluorescence, BSA, DTT, primary screen (AID 1130).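 Further: composite of spot emission at 667 nm and signal to noise over triplicate slides.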 Conditions: 635 nm fluorescence, higher = more signal.
Assay [4] deals with Fibrinogen (Alexa647-labelled). As to the kind of experiment: Alexa647-fibrinogen binding to printed small molecules – biochemical, small-molecule microarray, 635/667 nm fluorescence, artefact control for SMM control-protein annotation, profiling panel (AID 1131).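 Further: z-score merges 667 nm fluorescence with per-spot signal-to-noise over triplicate slides.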 Particulars: fibrinogen-A647 binding fluorescence, higher = more signal.
Assay [5] addresses Follistatin (Homo sapiens) (UniProt P19883). The assay is described as follows: FST protein binding to printed compounds – biochemical, small-molecule microarray, 635/667 nm fluorescence, primary screen (AID 1132). Particulars: 635 nm fluorescence, higher = more signal.
Assay [6] concerns the target Fibroblast growth factor 2 (Homo sapiens) (UniProt P09038). The assay is described as follows: basic fibroblast growth factor binding to printed compounds – biochemical, small-molecule microarray, 635/667 nm fluorescence, primary screen (AID 1133). Conditions: FGF2, fluorescence 635/667, higher = more signal.
Assay [7] can be described thus: JC-1 mitochondrial potential readout, lung cancer cells – cell-based, A549, JC-1 fluorescence, basal, 24 h, 100 nL, profiling panel (AID 1138).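 Further: A549 lung adenocarcinoma cells under basal conditions with no added stimulus; test concentration not given here.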 Particulars: higher = more signal.
The test system of another assay is Lefty1. The assay is described as follows: Lefty1 protein binding to printed compounds – biochemical, small-molecule microarray, 635/667 nm fluorescence, primary screen (AID 1139). Conditions: fluorescence 635/667, higher = more signal.
Assay [8] has as its system wheat germ agglutinin (Triticum aestivum), Alexa647-labelled. As to the kind of experiment: Alexa647-WGA lectin binding to printed small molecules – biochemical, small-molecule microarray, 635/667 nm fluorescence, artefact control for SMM control-protein annotation, profiling panel (AID 1140).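 Further: score merges 667 nm feature emission with signal to noise over triplicate slides.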 Particulars: WGA-A647 binding, 635 nm fluorescence, higher = more signal.
For assay [9], the target named is Luciferin 4-monooxygenase (Photinus pyralis) (UniProt P08659). The assay is described as follows: inhibition of purified Photinus pyralis luciferase – biochemical, luminescence, purified enzyme, 2006 set, primary screen (AID 1141).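 Further: cell-free assay with purified firefly luciferase at 100 ng per well in PBS; test concentration not given here.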 Conditions: purified firefly luciferase, SteadyGlo luminescence, 30 min; higher = more signal, called active from +8 up or from −8 down.

For assay [10], the system named is Wnt5a (protein binding on small-molecule microarray). The assay is described as follows: small molecules binding Wnt5a protein – biophysical, small-molecule microarray, 635/667 nm fluorescence, primary screen (AID 1142).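 Further: fluorescence read at 667 nm with signal to noise per printed feature.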 Particulars: 635 nm fluorescence, higher = more signal.
Assay [11] is described as follows: ATP-based viability of Huh7 replicon cells – cell-based, CellTiter-Glo luminescence, basal, 48 h, cytotoxicity control for HCV replication inhibitor project, primary screen (AID 1143).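 Further: Huh7 hepatoma cells carrying a hepatitis C replication reporter with no stimulus; test concentration not given here.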 Conditions: higher = more signal, called active from +8 up or from −8 down. Background: A replicon is a self-replicating genome or part of one, used to study replication in cells.
The nature of assay [12]: Pseudomonas biofilm growth suppression – PAO1 strain, BacTiter-Glo luminescence, LB-PBS, primary screen (AID 1144). Conditions: P. aeruginosa PAO1 biofilm, 12 h, higher = more signal.
A short description of assay [13]: basal CRE-LacZ reporter activity in PC12 – cell-based, unstimulated, primary screen (AID 1145). Conditions: no forskolin, luminescence, 4.5 h, higher = more signal, called active from +8 up or from −8 down.
Assay [14] is described as follows: forskolin-driven CRE-LacZ activity in PC12 – cell-based, CRE-LacZ reporter, forskolin-stimulated, primary screen (AID 1146).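 Further: PC12 cells with 6xCRE LacZ reporter stimulated by forskolin 10 µM; beta-galactosidase reporter signal reflecting CREB driven transcription.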 Conditions: luminescence, 4.5 h, higher = more signal, called active from +8 up or from −8 down.
In assay [15] the target is Streptavidin (Streptomyces avidinii) (UniProt P22629). As to the kind of experiment: compounds binding control protein streptavidin – biophysical, small-molecule microarray, 635/667 nm fluorescence, artefact control for SMM compound annotation, primary screen (AID 1147).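 Further: signal reflects streptavidin binding to arrayed compounds as a control protein.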 Particulars: higher = more signal.
A short description of assay [16]: probe aInhba binding on compound microarray – biochemical, small-molecule microarray, 635/667 nm fluorescence, primary screen (AID 1148).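 Further: score merges 667nm spot fluorescence with signal-to-noise for antibody binding to printed compounds.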 Particulars: higher = more signal.
Assay [17] addresses Torsin-1A (Homo sapiens) (UniProt O14656). As to the kind of experiment: TOR1A wild-type binding on microarray – cell lysate, small-molecule microarray, lysate, 635/667 nm, primary screen (AID 1149). Conditions: COS7 hTOR1A-WT lysate, 635 nm fluorescence, higher = more signal.
Assay [18] shares this target. As to the kind of experiment: torsin A mutant lysate binding on microarrays – cell lysate, small-molecule microarray, COS7 lysate, 635/667 nm fluorescence, primary screen (AID 1150).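 Further: score pools 667 nm emission and signal to noise measuring lysate protein binding.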 Particulars: COS7 hTOR1A mutant lysate, 635 nm fluorescence, higher = more signal.
Assay [19] concerns Sonic hedgehog protein (Shh). The assay is described as follows: Sonic hedgehog microarray binding compounds – biochemical, small-molecule microarray, 635/667 nm fluorescence, primary screen (AID 1151).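 Further: Shh protein binding to compounds spotted on small-molecule microarray slides; score combines spot fluorescence intensity with signal-to-noise across triplicate slides.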 Particulars: 635 nm fluorescence, higher = more signal.

Molecules are shown by their SMILES. Activity calls are given as the source filed them. Unless noted, how the calls were made is not given here.

Chain of Follistatin (Homo sapiens) (P19883 whole entry, looked up): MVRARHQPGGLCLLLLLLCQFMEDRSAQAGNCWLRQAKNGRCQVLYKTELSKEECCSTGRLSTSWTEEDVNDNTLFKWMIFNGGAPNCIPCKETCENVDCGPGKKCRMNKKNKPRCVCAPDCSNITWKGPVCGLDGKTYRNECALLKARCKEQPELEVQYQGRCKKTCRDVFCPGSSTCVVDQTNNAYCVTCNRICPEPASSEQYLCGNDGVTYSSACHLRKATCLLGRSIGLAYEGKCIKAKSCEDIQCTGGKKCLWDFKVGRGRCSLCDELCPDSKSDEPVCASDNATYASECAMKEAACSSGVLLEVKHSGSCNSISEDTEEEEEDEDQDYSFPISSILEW
Chain of Luciferin 4-monooxygenase (Photinus pyralis) (P08659 whole entry, looked up): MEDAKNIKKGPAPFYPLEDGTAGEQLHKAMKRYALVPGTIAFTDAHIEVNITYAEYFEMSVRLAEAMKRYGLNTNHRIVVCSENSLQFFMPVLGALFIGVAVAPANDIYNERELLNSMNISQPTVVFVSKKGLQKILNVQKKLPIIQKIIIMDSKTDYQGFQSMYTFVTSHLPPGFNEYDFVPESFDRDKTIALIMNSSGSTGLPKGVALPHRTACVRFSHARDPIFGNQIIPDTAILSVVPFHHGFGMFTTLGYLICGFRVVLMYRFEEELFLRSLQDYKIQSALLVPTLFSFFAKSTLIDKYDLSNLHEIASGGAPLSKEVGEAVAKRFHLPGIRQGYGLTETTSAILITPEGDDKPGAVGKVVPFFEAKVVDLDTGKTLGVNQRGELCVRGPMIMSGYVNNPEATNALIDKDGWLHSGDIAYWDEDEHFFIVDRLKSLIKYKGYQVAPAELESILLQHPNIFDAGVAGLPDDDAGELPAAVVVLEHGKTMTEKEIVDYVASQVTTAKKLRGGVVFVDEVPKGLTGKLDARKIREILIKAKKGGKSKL
Chain of Streptavidin (Streptomyces avidinii) (P22629 whole entry, looked up): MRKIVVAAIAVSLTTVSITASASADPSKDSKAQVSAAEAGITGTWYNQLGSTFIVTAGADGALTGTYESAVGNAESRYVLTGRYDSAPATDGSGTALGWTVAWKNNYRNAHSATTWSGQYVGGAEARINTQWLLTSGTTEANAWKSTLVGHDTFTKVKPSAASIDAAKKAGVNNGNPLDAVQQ
Chain of Focal adhesion kinase 1 (Homo sapiens) (Q05397 whole entry, looked up): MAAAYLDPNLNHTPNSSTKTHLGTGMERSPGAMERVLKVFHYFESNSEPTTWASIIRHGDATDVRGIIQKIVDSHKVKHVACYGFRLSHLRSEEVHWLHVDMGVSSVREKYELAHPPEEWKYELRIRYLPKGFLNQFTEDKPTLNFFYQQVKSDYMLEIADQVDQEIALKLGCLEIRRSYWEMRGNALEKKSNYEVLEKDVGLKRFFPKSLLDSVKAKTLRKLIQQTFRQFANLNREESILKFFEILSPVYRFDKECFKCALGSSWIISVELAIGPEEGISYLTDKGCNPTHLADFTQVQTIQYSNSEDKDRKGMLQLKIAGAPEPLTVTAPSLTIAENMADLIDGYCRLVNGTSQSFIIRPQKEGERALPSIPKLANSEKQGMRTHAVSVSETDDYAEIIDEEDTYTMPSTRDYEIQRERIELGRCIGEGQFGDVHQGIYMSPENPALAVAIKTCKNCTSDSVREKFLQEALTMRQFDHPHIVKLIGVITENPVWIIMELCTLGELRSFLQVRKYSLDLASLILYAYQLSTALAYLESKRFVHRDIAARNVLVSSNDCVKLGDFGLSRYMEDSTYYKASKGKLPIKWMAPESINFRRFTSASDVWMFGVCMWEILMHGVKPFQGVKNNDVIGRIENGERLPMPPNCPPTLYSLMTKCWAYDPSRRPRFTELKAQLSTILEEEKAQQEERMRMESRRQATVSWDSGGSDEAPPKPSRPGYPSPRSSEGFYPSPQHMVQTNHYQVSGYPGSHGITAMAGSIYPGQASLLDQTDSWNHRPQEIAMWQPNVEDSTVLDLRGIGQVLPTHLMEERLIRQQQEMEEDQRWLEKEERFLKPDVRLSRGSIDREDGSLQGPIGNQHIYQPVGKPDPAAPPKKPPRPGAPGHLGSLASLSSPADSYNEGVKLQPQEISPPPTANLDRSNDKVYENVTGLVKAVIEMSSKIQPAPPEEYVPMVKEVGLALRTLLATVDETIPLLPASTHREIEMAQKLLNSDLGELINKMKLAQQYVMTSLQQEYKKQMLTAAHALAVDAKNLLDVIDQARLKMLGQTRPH
Chain of Fibroblast growth factor 2 (Homo sapiens) (P09038 whole entry, looked up): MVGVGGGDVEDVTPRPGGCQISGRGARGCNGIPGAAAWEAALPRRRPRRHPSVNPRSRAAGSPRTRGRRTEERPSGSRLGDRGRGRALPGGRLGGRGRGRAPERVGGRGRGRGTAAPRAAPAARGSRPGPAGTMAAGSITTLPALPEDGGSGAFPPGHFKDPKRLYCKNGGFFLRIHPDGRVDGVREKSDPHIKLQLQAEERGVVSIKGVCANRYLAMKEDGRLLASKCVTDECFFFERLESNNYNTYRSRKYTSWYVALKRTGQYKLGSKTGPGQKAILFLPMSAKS
Chain of Torsin-1A (Homo sapiens) (O14656 whole entry, looked up): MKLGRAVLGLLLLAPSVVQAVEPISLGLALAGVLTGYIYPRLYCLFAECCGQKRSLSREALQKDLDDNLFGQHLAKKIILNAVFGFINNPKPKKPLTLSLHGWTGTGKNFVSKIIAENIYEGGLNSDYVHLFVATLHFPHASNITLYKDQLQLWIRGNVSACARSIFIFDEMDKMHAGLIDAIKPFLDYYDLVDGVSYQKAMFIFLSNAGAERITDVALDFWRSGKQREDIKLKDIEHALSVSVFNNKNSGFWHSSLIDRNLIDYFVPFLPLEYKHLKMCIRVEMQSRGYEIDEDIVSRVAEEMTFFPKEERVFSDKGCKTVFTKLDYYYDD

As to `CCCC=C(CCC)[C@@H](NC(=O)c1ccc(C(=O)OC)cc1)c1ccc(C(=O)OC)cc1`, the composite z-score in assay [1] is -0.202; in assay [2], 0.33; in [3], 0.723; in assay [4], 0.146; in [5] it was 0.0388; in assay [6], -1.47. Moreover, the composite z-score is -0.799 with Lefty1; 0.315 in [8]; 0.41 in [10]; 0.239 in assay [15]; 0.18 in assay [16]; -0.266 in the assay with Torsin-1A (Homo sapiens) [17]. The composite z-score with Torsin-1A (Homo sapiens) [18] is -0.415; in assay [19], -1.35. The z-score was -0.699 in [7]; 1.3 (inactive) in assay [9]; -2.2 (inactive) in [11]; 0.668 (inactive) in [12]; 1.53 (inactive) in assay [13]; 1.06 (inactive) in assay [14].

Regarding `COc1ccc(CCNC(=O)[C@@]2(c3ccc([N+](=O)[O-])cc3)CC(=O)N(C3CCCCC3)[C@@H]2c2ccc(CO)cc2I)cc1`, the composite z-score in assay [1] is 0.312; in [2], 1.19; in assay [3] it was 0.338; in assay [4], -0.0396; in assay [5] it was 1.04; in assay [6], 1.24. Moreover, the composite z-score is 0.0241 in the assay on Lefty1; 0.402 in [8]; 1.07 in assay [10]; -0.0827 in assay [15]; -0.0695 in assay [16]; 0.628 with Torsin-1A (Homo sapiens) [17]. In addition, the figures for the composite z-score (with Torsin-1A (Homo sapiens) [18]; in assay [19]) were 0.0294 and 0.575, respectively. Besides, the z-score in assay [7] was 3.1; in [9], -1.28 (inactive); in assay [11], -4.72 (inactive); in [12], 1.02 (inactive); in assay [13] it was 0.441 (inactive); in assay [14] it was 0.0398 (inactive).

Turning to `CC(C)N1CC=CC23O[C@@H]4/C=C\CCCOC(=O)C4[C@H]2C(=O)N(C(C)CO)[C@@H]3C1=O` (stereo not given in full), the composite z-score is -0.201 in [1]; -0.829 in [2]; -0.246 in assay [3]; -1.91 in [4]; -0.755 in assay [5]; -1.31 in assay [6]. Moreover, the composite z-score with Lefty1 is -0.246; in assay [8], 0.33; in assay [10], -0.603; in assay [15], -0.938; in assay [16], -0.176; with Torsin-1A (Homo sapiens) [17], -2.23. The composite z-score with Torsin-1A (Homo sapiens) [18] was -0.913; in assay [19] it was -0.413. Moreover, the z-score was 0.0728 in assay [7]; 0.281 (inactive) in assay [9]; 0.282 (inactive) in assay [11]; -2.11 (inactive) in [12]; -1.58 (inactive) in [13]; -0.869 (inactive) in assay [14].

Regarding `C=C[C@H](OC)[C@@H](O)c1ccc(OC)c(O)c1`, the composite z-score in [1] was -0.495; in assay [2] it was -1.4; in assay [3], -0.833; in [4], -1.99; in assay [5], -0.857; in assay [6] it was 0.598. In addition, the composite z-score in the assay on Lefty1 is -1.82; in assay [8], -0.609; in assay [10], -0.444; in [15] it was -1.56; in [16] it was -0.29; with Torsin-1A (Homo sapiens) [17] it was -0.874. Also, the composite z-score is -0.695 with Torsin-1A (Homo sapiens) [18] and -0.734 in [19]. Besides, the z-score in [7] was 0.793; in assay [9], -1.1 (inactive); in [11] it was 0.97 (inactive); in [12], -1.34 (inactive); in assay [13], 0.222 (inactive); in assay [14] it was -0.904 (inactive).

Take `C=C(CCCC)C(=O)CC[C@H](OC(=O)c1ccccc1-c1ccccc1C(=O)O)c1cccc(OCCO)c1`: the composite z-score is -0.413 in assay [1]; -0.298 in [2]; -0.194 in assay [3]; -0.435 in assay [4]; -0.0662 in assay [5]; 0.591 in assay [6]. Besides, the composite z-score in the assay with Lefty1 is 0.191; in assay [8] it was -0.373; in assay [10] it was -0.151; in assay [15] it was -0.352; in assay [16], -0.179; with Torsin-1A (Homo sapiens) [17] it was 0.259. Besides, the results for the composite z-score (in the assay with Torsin-1A (Homo sapiens) [18]; in assay [19]) were 0.114 and 0.847, respectively. Moreover, the z-score in assay [7] was 0.15; in assay [9] it was -0.755 (inactive); in assay [11] it was -0.548 (inactive); in assay [12], -0.77 (inactive); in assay [13], 0.434 (inactive); in assay [14], 5.04 (inactive).
